Several values for one entry are separate records, joined by “and”; a condition that tells them apart may be missing. Identical values can stand only once.
What was measured:
[1] = target: Serine/threonine-protein kinase MRCK alpha (Homo sapiens) (UniProt Q5VT25); conditions: at 0.1 µM
[2] = target: Serine/threonine-protein kinase MRCK alpha (Homo sapiens) (UniProt Q5VT25); conditions: at 1 µM
[3] = target: Serine/threonine-protein kinase MRCK beta (Homo sapiens) (UniProt Q9Y5S2); conditions: at 0.1 µM
Serine/threonine-protein kinase MRCK beta (Homo sapiens), sequence (Q9Y5S2 whole entry): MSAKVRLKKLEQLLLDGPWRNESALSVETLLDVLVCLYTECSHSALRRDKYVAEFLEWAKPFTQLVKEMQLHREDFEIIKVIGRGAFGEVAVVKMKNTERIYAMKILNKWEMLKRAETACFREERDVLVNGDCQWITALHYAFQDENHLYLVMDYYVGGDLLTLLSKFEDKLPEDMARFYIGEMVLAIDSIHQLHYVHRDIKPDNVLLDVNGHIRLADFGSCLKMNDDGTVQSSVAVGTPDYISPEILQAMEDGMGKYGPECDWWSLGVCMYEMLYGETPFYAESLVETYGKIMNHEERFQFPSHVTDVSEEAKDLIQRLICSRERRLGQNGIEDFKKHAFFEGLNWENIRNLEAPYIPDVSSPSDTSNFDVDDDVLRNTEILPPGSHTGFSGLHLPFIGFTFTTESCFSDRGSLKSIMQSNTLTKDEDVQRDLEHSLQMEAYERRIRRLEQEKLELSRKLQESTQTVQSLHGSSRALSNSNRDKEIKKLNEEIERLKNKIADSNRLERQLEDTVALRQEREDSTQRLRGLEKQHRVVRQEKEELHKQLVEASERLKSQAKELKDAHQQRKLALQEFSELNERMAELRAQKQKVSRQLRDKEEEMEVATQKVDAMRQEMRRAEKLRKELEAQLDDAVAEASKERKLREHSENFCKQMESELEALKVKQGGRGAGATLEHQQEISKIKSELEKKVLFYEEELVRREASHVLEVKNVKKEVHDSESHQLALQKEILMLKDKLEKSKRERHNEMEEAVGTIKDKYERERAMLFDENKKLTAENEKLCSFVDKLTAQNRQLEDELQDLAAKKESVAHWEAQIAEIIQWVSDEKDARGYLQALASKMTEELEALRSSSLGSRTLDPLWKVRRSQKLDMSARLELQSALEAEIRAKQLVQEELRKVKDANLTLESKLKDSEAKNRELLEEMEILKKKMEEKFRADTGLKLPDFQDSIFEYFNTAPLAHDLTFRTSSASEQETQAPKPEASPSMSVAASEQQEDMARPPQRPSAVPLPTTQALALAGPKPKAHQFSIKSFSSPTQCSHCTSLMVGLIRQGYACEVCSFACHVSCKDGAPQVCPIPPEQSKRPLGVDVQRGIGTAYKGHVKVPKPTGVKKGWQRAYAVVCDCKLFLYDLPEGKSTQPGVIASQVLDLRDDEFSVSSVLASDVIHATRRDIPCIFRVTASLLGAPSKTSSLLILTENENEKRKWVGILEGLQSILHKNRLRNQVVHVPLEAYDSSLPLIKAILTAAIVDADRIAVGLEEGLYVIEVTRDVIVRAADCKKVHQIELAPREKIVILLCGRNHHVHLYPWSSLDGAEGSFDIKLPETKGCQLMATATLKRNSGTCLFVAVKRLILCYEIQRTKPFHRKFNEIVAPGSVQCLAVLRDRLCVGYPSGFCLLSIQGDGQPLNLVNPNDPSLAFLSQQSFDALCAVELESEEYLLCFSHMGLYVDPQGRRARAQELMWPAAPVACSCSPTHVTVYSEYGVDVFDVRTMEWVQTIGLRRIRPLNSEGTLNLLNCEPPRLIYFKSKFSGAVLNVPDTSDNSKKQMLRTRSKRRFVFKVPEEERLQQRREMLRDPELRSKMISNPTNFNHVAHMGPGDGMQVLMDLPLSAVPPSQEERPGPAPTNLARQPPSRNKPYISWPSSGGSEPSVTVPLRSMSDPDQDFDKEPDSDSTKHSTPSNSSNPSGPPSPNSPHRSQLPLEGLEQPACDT

[4] = target: Serine/threonine-protein kinase MRCK beta (Homo sapiens) (UniProt Q9Y5S2); conditions: at 1 µM
[5] = target: Ribosomal protein S6 kinase alpha-5 (Homo sapiens) (UniProt O75582); conditions: at 0.1 µM
[6] = target: Ribosomal protein S6 kinase alpha-5 (Homo sapiens) (UniProt O75582); conditions: at 1 µM
[7] = target: Ribosomal protein S6 kinase alpha-4 (Homo sapiens) (UniProt O75676); conditions: at 0.1 µM
[8] = target: Ribosomal protein S6 kinase alpha-4 (Homo sapiens) (UniProt O75676); conditions: at 1 µM
[9] = target: Ribosomal protein S6 kinase beta-1 (Homo sapiens) (UniProt P23443); conditions: at 0.1 µM
[10] = target: Ribosomal protein S6 kinase beta-1 (Homo sapiens) (UniProt P23443); conditions: at 1 µM
[11] = target: T1, 3-phosphoinositide-dependent protein kinase 1 (Homo sapiens) (UniProt O15530); conditions: at 0.1 µM;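 note: values are mean inhibition of PDK1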
T1 sequence (whole entry): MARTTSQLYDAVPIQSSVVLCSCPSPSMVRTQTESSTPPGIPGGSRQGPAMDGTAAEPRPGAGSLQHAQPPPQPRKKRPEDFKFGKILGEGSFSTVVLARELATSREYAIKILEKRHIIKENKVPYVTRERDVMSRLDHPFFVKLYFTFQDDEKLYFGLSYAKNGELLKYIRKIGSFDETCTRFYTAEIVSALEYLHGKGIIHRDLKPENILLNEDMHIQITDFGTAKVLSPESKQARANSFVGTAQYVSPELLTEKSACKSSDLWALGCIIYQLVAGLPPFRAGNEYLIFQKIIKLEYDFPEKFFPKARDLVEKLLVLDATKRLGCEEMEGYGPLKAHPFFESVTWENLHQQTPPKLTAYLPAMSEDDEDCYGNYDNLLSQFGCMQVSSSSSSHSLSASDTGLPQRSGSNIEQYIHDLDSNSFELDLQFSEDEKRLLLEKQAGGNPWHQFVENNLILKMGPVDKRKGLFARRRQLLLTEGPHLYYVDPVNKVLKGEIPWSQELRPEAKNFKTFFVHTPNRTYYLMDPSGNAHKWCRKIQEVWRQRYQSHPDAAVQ

[12] = target: cAMP-dependent protein kinase catalytic subunit alpha (Homo sapiens) (UniProt P17612); conditions: at 0.1 µM
[13] = target: cAMP-dependent protein kinase catalytic subunit alpha (Homo sapiens) (UniProt P17612); conditions: at 1 µM
[14] = target: Protein kinase C alpha type (Homo sapiens) (UniProt P17252); conditions: at 0.1 µM
[15] = target: Protein kinase C alpha type (Homo sapiens) (UniProt P17252); conditions: at 1 µM
[16] = target: Protein kinase C beta type (Homo sapiens) (UniProt P05771); conditions: at 0.1 µM
[17] = target: Protein kinase C beta type (Homo sapiens) (UniProt P05771); conditions: at 1 µM
[18] = target: Protein kinase C eta type (Homo sapiens) (UniProt P24723); conditions: at 0.1 µM
Protein kinase C eta type (Homo sapiens), sequence (P24723 whole entry): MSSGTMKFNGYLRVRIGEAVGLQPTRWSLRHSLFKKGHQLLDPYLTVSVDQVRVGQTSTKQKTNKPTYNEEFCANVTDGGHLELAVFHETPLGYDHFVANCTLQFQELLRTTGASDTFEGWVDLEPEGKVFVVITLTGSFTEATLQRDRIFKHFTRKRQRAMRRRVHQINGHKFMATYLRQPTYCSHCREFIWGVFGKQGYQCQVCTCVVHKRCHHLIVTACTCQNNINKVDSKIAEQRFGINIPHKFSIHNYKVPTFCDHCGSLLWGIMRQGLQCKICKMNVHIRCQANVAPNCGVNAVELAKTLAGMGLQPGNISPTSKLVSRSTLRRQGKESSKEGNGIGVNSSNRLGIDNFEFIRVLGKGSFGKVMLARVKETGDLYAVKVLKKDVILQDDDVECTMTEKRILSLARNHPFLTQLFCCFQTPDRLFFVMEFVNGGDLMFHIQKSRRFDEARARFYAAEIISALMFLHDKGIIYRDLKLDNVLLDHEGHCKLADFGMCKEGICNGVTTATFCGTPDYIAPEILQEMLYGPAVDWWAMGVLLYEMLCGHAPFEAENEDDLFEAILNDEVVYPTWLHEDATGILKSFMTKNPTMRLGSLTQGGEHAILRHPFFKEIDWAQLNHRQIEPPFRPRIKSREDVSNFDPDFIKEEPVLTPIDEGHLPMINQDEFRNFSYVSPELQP

[19] = target: Protein kinase C eta type (Homo sapiens) (UniProt P24723); conditions: at 1 µM
[20] = target: Protein kinase C gamma type (Homo sapiens) (UniProt P05129); conditions: at 0.1 µM;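 note: values are mean percent inhibition of PKC gamma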

Serine/threonine-protein kinase MRCK alpha (Homo sapiens), sequence (Q5VT25 whole entry): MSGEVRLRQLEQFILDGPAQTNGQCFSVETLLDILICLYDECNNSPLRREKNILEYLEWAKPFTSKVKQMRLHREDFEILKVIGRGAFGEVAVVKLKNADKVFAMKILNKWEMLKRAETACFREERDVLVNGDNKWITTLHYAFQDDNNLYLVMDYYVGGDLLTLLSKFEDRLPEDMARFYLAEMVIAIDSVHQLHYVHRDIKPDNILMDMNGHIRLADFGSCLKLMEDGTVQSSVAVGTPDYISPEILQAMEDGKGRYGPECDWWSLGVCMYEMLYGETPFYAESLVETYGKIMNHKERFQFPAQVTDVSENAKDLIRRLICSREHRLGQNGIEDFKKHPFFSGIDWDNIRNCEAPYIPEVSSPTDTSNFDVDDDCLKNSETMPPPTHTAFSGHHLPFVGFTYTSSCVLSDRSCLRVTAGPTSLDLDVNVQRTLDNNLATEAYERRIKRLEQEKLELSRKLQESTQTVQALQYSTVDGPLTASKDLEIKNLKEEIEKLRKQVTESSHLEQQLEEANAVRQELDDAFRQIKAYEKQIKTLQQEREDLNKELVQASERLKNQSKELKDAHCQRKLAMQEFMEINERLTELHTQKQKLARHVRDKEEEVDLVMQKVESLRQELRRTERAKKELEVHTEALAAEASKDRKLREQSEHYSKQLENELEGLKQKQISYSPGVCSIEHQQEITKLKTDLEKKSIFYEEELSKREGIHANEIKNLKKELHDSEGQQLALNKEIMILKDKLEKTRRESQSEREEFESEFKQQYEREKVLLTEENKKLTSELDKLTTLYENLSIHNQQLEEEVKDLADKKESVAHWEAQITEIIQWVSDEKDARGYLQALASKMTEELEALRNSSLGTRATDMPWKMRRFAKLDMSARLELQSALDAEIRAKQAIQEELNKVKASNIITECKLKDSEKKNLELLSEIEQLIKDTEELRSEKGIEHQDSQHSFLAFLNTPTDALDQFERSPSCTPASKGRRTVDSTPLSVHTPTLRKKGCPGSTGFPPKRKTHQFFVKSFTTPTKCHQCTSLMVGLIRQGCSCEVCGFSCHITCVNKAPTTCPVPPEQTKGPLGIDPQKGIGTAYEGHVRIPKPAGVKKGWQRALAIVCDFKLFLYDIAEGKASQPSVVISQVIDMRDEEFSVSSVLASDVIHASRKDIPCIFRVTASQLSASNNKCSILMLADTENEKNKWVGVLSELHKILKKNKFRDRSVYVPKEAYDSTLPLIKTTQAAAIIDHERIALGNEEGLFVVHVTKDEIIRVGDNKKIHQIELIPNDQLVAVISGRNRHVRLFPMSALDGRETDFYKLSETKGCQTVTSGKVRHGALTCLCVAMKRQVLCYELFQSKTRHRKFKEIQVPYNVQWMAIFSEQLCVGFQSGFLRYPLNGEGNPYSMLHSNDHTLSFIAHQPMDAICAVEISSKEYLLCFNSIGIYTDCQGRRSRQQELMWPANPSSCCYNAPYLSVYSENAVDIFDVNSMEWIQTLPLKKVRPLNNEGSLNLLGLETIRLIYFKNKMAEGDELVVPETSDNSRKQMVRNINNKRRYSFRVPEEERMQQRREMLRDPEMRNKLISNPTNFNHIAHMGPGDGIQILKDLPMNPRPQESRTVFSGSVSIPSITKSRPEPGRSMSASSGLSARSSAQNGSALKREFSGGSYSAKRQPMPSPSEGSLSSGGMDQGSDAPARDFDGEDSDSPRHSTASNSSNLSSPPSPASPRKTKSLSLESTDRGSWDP

Row | SMILES | inhibition [1] | inhibition [2] | inhibition [3] | inhibition [4] | inhibition [5] | inhibition [6] | inhibition [7] | inhibition [8] | inhibition [9] | inhibition [10] | inhibition [11] | inhibition [12] | inhibition [13] | inhibition [14] | inhibition [15] | inhibition [16] | inhibition [17] | inhibition [18] | inhibition [19] | inhibition [20]
1 | COc1cccc(-n2ncc3c(N/N=C/c4ccc(C(=O)NCCN(C)C)cc4)ncnc32)c1 | 2.1% | 7.78% | 2.49% | 8.24% | 3.26% | 8.01% | 1.32% | 4.69% | 4.61% | 20.9% | 2.52% | 2.29% | 11.4% | 1.03% | 9.37% | 1.2% | 6.99% | 2.52% | 0.62% | 26.3%
2 | CN(C)CCNC(=O)Nc1ccc(N(C)c2ccnc(Nc3ccc(CS(C)(=O)=O)cc3)n2)cc1 | -0.24% | -0.69% | 1.09% | 2.25% | 3.26% | 3.31% | 3.22% | 4.32% | 1.72% | 1.94% | 2.36% | 2.31% | 5.69% | 1.06% | 1.51% | -0.61% | 0.12% | 5.94% | -2.33% | 2.25%
3 | COc1cc(N2CCN(C(C)C)CC2)ccc1Nc1nc(Nc2cccc(F)c2C(=O)O)c2cc[nH]c2n1 | -0.32% | 1.08% | -1.28% | 0.34% | 2.89% | 3.87% | 0.48% | 2.67% | 1.22% | 2.81% | 2.24% | 1.49% | 2.03% | 1.38% | 2.23% | -0.07% | 3.07% | 2.71% | 4.16% | 1.77%
4 | O=C(O[C@H]1CN[C@H](C#Cc2cc3ncnc(Nc4ccc5c(ccn5Cc5cc(F)ccc5F)c4)c3s2)C1)N1CCOCC1 | -0.29% | -1.5% | 1.19% | 1.68% | -1.77% | -0.4% | 2.95% | 4.34% | 1.82% | 1.74% | 2.16% | 1.86% | 1.48% | 0.78% | 2.63% | 1.59% | 1.27% | 5.63% | 3.54% | 1.38%
5 | COc1c(C(N)=O)cc(-c2ccc(Cl)cc2)cc1-c1ccc(S(N)(=O)=O)cc1 | 5.11% | 4.98% | -0.26% | 2.36% | 2.38% | 3.81% | 3.65% | 5.79% | 3.07% | 4.29% | 1.2% | 3.03% | 4.3% | 0.59% | 1.5% | 0.62% | 3.84% | 1.17% | 5.18% | 1.45%
6 | CN1CCC(C(=O)Nc2n[nH]c3nc(-c4ccc(O)cc4)c(Br)cc23)CC1 | 2.05% and 4.4% | 21.6% and 19.5% | 1.99% and 0.84% | 12.8% and 12.7% | 1.62% and 0.25% | 3.91% and 1.49% | 2.85% and 1.78% | 5.51% and 1.19% | 0.96% and -0.21% | 2.58% and -0.02% | 0.58% and 1.23% | -1.53% and 1.47% | 1.39% and 2.8% | -2.91% and 0.74% | 7.49% and 11.2% | 2.04% and 0.96% | 13.9% and 10.2% | 3.63% and 1.62% | 8.67% and 3.54% | 4.29% and -2.24%
7 | CS(=O)(=O)CCNCc1ccc(-c2ccc3ncnc(Nc4ccc(OCc5cccc(C(F)(F)F)c5)cc4)c3c2)o1 | 1.26% | 5.01% | 0.69% | 2% | 4.18% | 3.88% | 1.66% | 2.03% | 1.39% | 3.25% | 0.06% | 1.97% | 4.62% | 1.05% | 2.11% | 1.32% | 0.08% | 6.28% | 4.9% | 2.65%
8 | CCOc1ccc2c(-c3ccnc(Nc4cc(OC)cc(C(F)(F)F)c4)n3)cnn2n1 | -0.76% | -0.62% | 0.09% | 0.13% | 1.4% | 2.37% | 1.07% | -0.61% | 0.27% | 0.73% | 1.07% | 0.6% | 3.91% | 0.42% | 5.31% | 5.55% | 2.13% | 1.53% | -0.66% | 1.75%
9 | CN1CCC(n2cnc(-c3ccc(F)cc3)c2-c2ccnc(NCCO)n2)CC1 | 0.14% | 2.92% | -1.48% | 0.28% | 3.35% | 4.7% | 1.86% | 4.02% | 0.69% | 1.98% | 1.23% | 2.28% | 4.71% | 1.14% | 6.57% | 0.78% | 5.76% | 3.08% | 2.5% | 3.49%
10 | CCCNc1cccc(-n2ncc3c(N/N=C/c4ccncc4)ncnc32)c1 | 1.31% | 5.18% | -0.11% | 0.92% | -4.25% | -2.6% | 1.74% | 2.6% | 1.2% | 8.74% | 1.19% | 1.59% | 3.62% | 0.98% | 1.45% | 1.35% | 5.99% | 2.17% | 2.92% | 1.35%
11 | Nc1nccc(-c2c(-c3ccc(F)cc3)ncn2C2CCNCC2)n1 | 0.35% and 0.18% | 2.58% and 5.06% | 0.52% and 1.07% | 1.72% and 3.43% | -2.32% and -0.28% | -1.5% and 1.46% | -1.86% and 0.59% | -1.17% and 2.2% | -1.49% and 0.02% | -0.77% and 0.22% | -3.23% and 1.39% | -0.37% and 3.2% | 20.2% and 30.2% | 1.33% and 2.68% | 21.7% and 29% | 1.41% and 3.25% | 17.9% and 21.4% | -2.01% and 0.32% | 0.29% and 1.78% | -1.71% and 0.92%
12 | CNC(=O)c1cncc(/C=C/c2ccccc2C)c1 | -0.01% | 2.94% | -0.34% | 0.83% | 3.42% | 6.01% | 2.58% | 4.27% | -0.48% | 1.97% | 2.42% | 4.12% | 3.53% | 0.63% | 1.68% | 1.31% | 5.47% | 4.83% | 5.78% | -2.58%
13 | NS(=O)(=O)c1cccc(N/C=C2\C(=O)Nc3ccccc32)c1 | 0.02% | 0.03% | 0.57% | 2.14% | 10.2% | 14.8% | 2.95% | 18.6% | 2.13% | 8% | 4.6% | 2.79% | 1.62% | 0.98% | 2.84% | -0.22% | 2.02% | 1.78% | 3.72% | 0.43%
14 | CNC(=O)c1sc(-n2cnc3cc(OC)c(OC)cc32)cc1OCc1ccccc1C(F)(F)F | -1.57% | 2.7% | 0.75% | -0.54% | 1.63% | -0.43% | 3.06% | 2.24% | 1.25% | 0.64% | 1.81% | 2.01% | 2.29% | 0.09% | 0.93% | 1.29% | -0.63% | 3.69% | 1.55% | 5.06%
